Experiment [1] has as its system Saccharomyces cerevisiae BY4741 SeMeCo community. Nature of the experiment: mean cell size (pixel area) (pixels); higher = larger cells. The conditions noted are these: 10 µM; 24 h; SM minimal medium. In a few lines:
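For 24 h, 70 µl of yeast culture diluted to OD600 = 0.3 from an overnight preculture at OD600 = 1.0 was kept in SM medium in 384-well plates acoustically predosed with drug, final 10 µM. The strain was Saccharomyces cerevisiae BY4741 forming a fluorescent community of four plasmids, each complementing one auxotrophy and carrying a fluorescent marker. Automated confocal microscopy of paraformaldehyde-fixed cells, analysed in Harmony, provided mean cell pixel area per well, which was averaged over 3 replicates. Same SeMeCo high-content imaging drug screen: Selleck FDA-approved drugs at 10 µM, 24 h in SM medium, 384-well plates, 3 replicates.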

Experiment [2] has the same test system. Nature of the experiment: z-score of prototroph abundance vs DMSO median; higher = larger share of this subpopulation than in DMSO controls. The conditions noted are these: 10 µM; 24 h; SM minimal medium; subpopulation (auxotrophy): Prototroph. The method, boiled down: (§1)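 Four plasmids, each restoring a single auxotrophy and encoding a distinct fluorescent protein, were carried by a Saccharomyces cerevisiae BY4741 community. After overnight growth to OD600 1.0 and dilution to 0.3, 70 µl per well was grown for 24 h in minimal SM medium on 384-well plates acoustically predosed with library drugs at 10 µM final. Following paraformaldehyde fixation, automated confocal microscopy was used, with single-auxotroph fluorescent strains defining thresholds and autofluorescence correction. Subpopulation abundance was then scored as a z-score against the vehicle-well median.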

The test system is the same in experiment [3]. Briefly: z-score of subpopulation abundance vs DMSO median, subpopulation auxotrophic for M; higher = larger share of this subpopulation than in DMSO controls. The conditions noted are these: 10 µM; 24 h; SM minimal medium; subpopulation (auxotrophy): M. In a few lines: as §1
The test system is the same in experiment [4]. Nature of the experiment: z-score of subpopulation abundance vs DMSO median, subpopulation auxotrophic for U; higher = larger share of this subpopulation than in DMSO controls. The conditions noted are these: 10 µM; 24 h; SM minimal medium; subpopulation (auxotrophy): U. The method, boiled down: as §1
The test system is the same in experiment [5]. Briefly: z-score of subpopulation abundance vs DMSO median, subpopulation auxotrophic for LU; higher = larger share of this subpopulation than in DMSO controls. The conditions noted are these: 10 µM; 24 h; SM minimal medium; subpopulation (auxotrophy): LU. The method, boiled down: as §1
Experiment [6] has the same test system. Nature of the experiment: z-score of subpopulation abundance vs DMSO median, subpopulation auxotrophic for LM; higher = larger share of this subpopulation than in DMSO controls. The conditions noted are these: 10 µM; 24 h; SM minimal medium; subpopulation (auxotrophy): LM. In a few lines:
as §1

Experiment [7] shares this test system. Briefly: z-score of subpopulation abundance vs DMSO median, subpopulation auxotrophic for HM; higher = larger share of this subpopulation than in DMSO controls. The conditions noted are these: 10 µM; 24 h; SM minimal medium; subpopulation (auxotrophy): HM. The method, boiled down:
as §1

The test system is the same in experiment [8]. Nature of the experiment: z-score of subpopulation abundance vs DMSO median, subpopulation auxotrophic for HU; higher = larger share of this subpopulation than in DMSO controls. The conditions noted are these: 10 µM; 24 h; SM minimal medium; subpopulation (auxotrophy): HU. The method, boiled down:
as §1

Experiment [9] has the same test system. Nature of the experiment: z-score of subpopulation abundance vs DMSO median, subpopulation auxotrophic for UM; higher = larger share of this subpopulation than in DMSO controls. The conditions noted are these: 10 µM; 24 h; SM minimal medium; subpopulation (auxotrophy): UM. The method, boiled down:
as §1

Experiment [10] has the same test system. Nature of the experiment: z-score of subpopulation abundance vs DMSO median, subpopulation auxotrophic for HL; higher = larger share of this subpopulation than in DMSO controls. The conditions noted are these: 10 µM; 24 h; SM minimal medium; subpopulation (auxotrophy): HL. The method, boiled down: as §1
The test system is the same in experiment [11]. Nature of the experiment: z-score of subpopulation abundance vs DMSO median, subpopulation auxotrophic for HLU; higher = larger share of this subpopulation than in DMSO controls. The conditions noted are these: 10 µM; 24 h; SM minimal medium; subpopulation (auxotrophy): HLU. In a few lines:
as §1

Experiment [12] shares this test system. Nature of the experiment: z-score of subpopulation abundance vs DMSO median, subpopulation auxotrophic for HLM; higher = larger share of this subpopulation than in DMSO controls. The conditions noted are these: 10 µM; 24 h; SM minimal medium; subpopulation (auxotrophy): HLM. In a few lines:
as §1

Experiment [13] shares this test system. Briefly: z-score of subpopulation abundance vs DMSO median, subpopulation auxotrophic for LUM; higher = larger share of this subpopulation than in DMSO controls. The conditions noted are these: 10 µM; 24 h; SM minimal medium; subpopulation (auxotrophy): LUM. The method, boiled down: as §1
The test system is the same in experiment [14]. Nature of the experiment: z-score of subpopulation abundance vs DMSO median, subpopulation auxotrophic for HLUM; higher = larger share of this subpopulation than in DMSO controls. The conditions noted are these: 10 µM; 24 h; SM minimal medium; subpopulation (auxotrophy): HLUM. In a few lines: as §1
Experiment [15] has the same test system. Nature of the experiment: z-score of subpopulation abundance vs DMSO median, subpopulation auxotrophic for H; higher = larger share of this subpopulation than in DMSO controls. The conditions noted are these: 10 µM; 24 h; SM minimal medium; subpopulation (auxotrophy): H. In a few lines:
as §1

Experiment [16] has the same test system. Briefly: z-score of subpopulation abundance vs DMSO median, subpopulation auxotrophic for HUM; higher = larger share of this subpopulation than in DMSO controls. The conditions noted are these: 10 µM; 24 h; SM minimal medium; subpopulation (auxotrophy): HUM. In a few lines:
as §1

Experiment [17] shares this test system. Nature of the experiment: z-score of subpopulation abundance vs DMSO median, subpopulation auxotrophic for L; higher = larger share of this subpopulation than in DMSO controls. The conditions noted are these: 10 µM; 24 h; SM minimal medium; subpopulation (auxotrophy): L. The method, boiled down: as §1

Where a name gives a salt, the structure may show the parent alone. ± gives the standard deviation of the averaged measurements.

In experiment [1], `CCCCCc1ccc(C)cc1O` [Amylmetacresol] displayed a mean cell size of 12.4 ± 0.14. In addition, the “z-score of prototroph abundance” value in experiment [2] is -0.1. Moreover, the “z-score of subpopulation abundance” value in experiment [3] is -0.65; in [4] it was 0.39; in experiment [5] it was 0.24; in experiment [6], -0.71; in experiment [7], -0.5; in [8], -0.1. The “z-score of subpopulation abundance” value in [9] was -0.13; in experiment [10] it was -0.02; in experiment [11] it was 0.35; in experiment [12], 0.52; in experiment [13] it was 0.11; in experiment [14], 0.41.
With `CN(C)[C@@H]1C(=O)C(C(N)=O)=C(O)[C@@]2(O)C(=O)C3=C(O)c4c(O)ccc(Cl)c4[C@@H](O)[C@H]3C[C@@H]12` [Demeclocycline HCl], the “z-score of subpopulation abundance” value in experiment [3] was -1.78; in experiment [4], 0.03; in [15], 0.67; in experiment [5], -0.08; in experiment [6], -0.4; in [7] it was -1. The “z-score of subpopulation abundance” value in [8] was -0.34; in [9] it was -0.64; in experiment [10] it was 0.01; in experiment [11], -0.4; in experiment [12], -0.17; in experiment [16] it was -1. Besides, in [14], the “z-score of subpopulation abundance” value is -0.17.
Take `CCn1cc(C(=O)O)c(=O)c2cc(F)c(N3CCNCC3)cc21` [Norfloxacin]: the mean cell size in [1] came out at 12.3 ± 0.21. Further, in experiment [2], the “z-score of prototroph abundance” value was found to be 0.05. In addition, the “z-score of subpopulation abundance” value in experiment [3] was 0.77; in [17] it was -0.15; in experiment [15], 0.31; in experiment [6], 0.65; in experiment [7], 0.41; in experiment [8] it was -0.03. The “z-score of subpopulation abundance” value was -0.54 in [9]; -0.16 in experiment [11]; -0.51 in experiment [12]; 0.46 in [16]; -0.23 in experiment [13]; -0.9 in experiment [14].
With `COc1ccc2cc([C@H](C)C(=O)O)ccc2c1` [Naproxen Sodium], the mean cell size in [1] was determined as 12.84 ± 0.07. The “z-score of prototroph abundance” value in [2] is 1.33. For the same molecule, the “z-score of subpopulation abundance” value is 0.17 in experiment [3]; 0.02 in experiment [17]; -1.01 in [4]; -0.42 in experiment [15]; -0.16 in experiment [6]; -0.61 in [7]. For the same molecule, the “z-score of subpopulation abundance” value in experiment [8] is -1.5; in experiment [9], -2.49; in experiment [10] it was 0.47; in experiment [11], 0; in experiment [12] it was 0.18; in experiment [16] it was -2.32. Further, the “z-score of subpopulation abundance” value was -0.75 in experiment [13] and -0.52 in experiment [14].
Turning to `CCCN[C@H]1CCc2nc(N)sc2C1` [Pramipexole dihydrochloride], the mean cell size in experiment [1] is 12.3 ± 0.17. Moreover, the “z-score of prototroph abundance” value in experiment [2] is 0.25. In addition, the “z-score of subpopulation abundance” value in experiment [3] is -0.32; in experiment [4], -0.06; in experiment [15] it was -0.35; in experiment [5], -0.61; in [6], -0.39; in experiment [7], -0.31. In addition, the “z-score of subpopulation abundance” value in [8] is 0; in [9] it was 0.32; in experiment [10], 0.19; in experiment [11], -0.24; in [16], 0.52; in experiment [13] it was -0.25. The “z-score of subpopulation abundance” value in experiment [14] stood at 0.
`CN1[C@@H]2CC[C@H]1C[C@@H](OC(=O)c1c[nH]c3ccccc13)C2` [Tropisetron]: the mean cell size in experiment [1] stood at 12.15 ± 0.079. In addition, in [2], the “z-score of prototroph abundance” value was -1.48. Also, the “z-score of subpopulation abundance” value in experiment [3] was 1.72; in experiment [17], 1.61; in experiment [4], -0.36; in [6] it was 1.96; in [7] it was 2.08; in [8], 0.59. Besides, the “z-score of subpopulation abundance” value turned out to be 0.48 in experiment [9]; 1.63 in experiment [10]; 1.41 in experiment [11]; 1.12 in [12]; 0.95 in [16]; 1.16 in experiment [13]. Further, in experiment [14], the “z-score of subpopulation abundance” value was 0.38.
Turning to `CN1CCN(CCCN2c3ccccc3Sc3ccc(C(F)(F)F)cc32)CC1` [Trifluoperazine 2HCl], the “z-score of subpopulation abundance” value in [3] is -0.02; in experiment [4], 0.38; in [15], -0.58; in experiment [5], -0.4; in [6] it was -0.04; in [7], 0.33. For the same molecule, the “z-score of subpopulation abundance” value in experiment [8] was 0.54; in [9], 0.11; in experiment [10] it was -0.59; in experiment [11], -0.24; in experiment [12], -0.79; in [16], 0.42. Further, the “z-score of subpopulation abundance” value in experiment [13] is 0.
`Cc1ccc(C(=O)C(C)CN2CCCCC2)cc1` (stereo not given) [Tolperisone HCl]: in experiment [1], the mean cell size is 12.6 ± 0.14. In experiment [2], the “z-score of prototroph abundance” value was 1.01. Further, the “z-score of subpopulation abundance” value was 0.72 in experiment [3]; -0.15 in experiment [4]; -0.79 in experiment [15]; -0.75 in [5]; -0.14 in experiment [6]; -0.34 in experiment [7]. Further, the “z-score of subpopulation abundance” value was -0.2 in experiment [8]; -0.03 in experiment [9]; -0.34 in [10]; -0.71 in experiment [11]; -0.56 in [16]; -0.71 in experiment [13]. Also, the “z-score of subpopulation abundance” value in [14] is -0.57.

Values taken from the supplement of paper PMC8975748.
